SMILES strings stand for the structures. About 83,000 compounds went through this panel and 20% of them were active in at least one assay; those are over-represented in the sample as a whole.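 96-well plates, one dose, 48 hours. Percent growth reported; active if below 10.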 Unmarked numbers belong to inactive results. Calls of active or inactive are those of the source.

This note sets out measurements from PubChem BioAssay (NCI).

Test systems include NCI-H23 lung; NCI-H322M lung; HOP-62 NSCLC; NCI-H460 lung; HOP-92 NSCLC; NCI-H522 lung; A549/ATCC NSCLC; 786-0 renal; COLO 205 colon; DU-145 prostate; K-562 leukemia; MALME-3M melanoma; MDA-MB-231 breast; RXF 393 renal; SF-268 CNS; SF-295 CNS; SF-539 CNS; UACC-257 melanoma; M14 melanoma; HCT-15 colon.
Holding throughout (experiment): NCI-60 one-dose screen, 48 h (100 = growth as untreated, 0 = no growth, -100 = all killed)
Holding throughout (settings): 10 µM unless noted

As for `CN(C)/C=C1\SC(=Nc2ccc(Cl)cc2)NC1=O`, the growth in the assay on NCI-H23 lung is 103%; in the assay with NCI-H322M lung it was 108%; in the assay on HOP-62 NSCLC, 114%; in the assay with NCI-H460 lung it was 102%; in the assay on HOP-92 NSCLC, 102%; in the assay on NCI-H522 lung, 95.8%. Besides, the growth in the assay on A549/ATCC NSCLC was 100%; with 786-0 renal, 99.8%; in the assay with COLO 205 colon it was 119%; with DU-145 prostate, 108%; in the assay with K-562 leukemia, 101%; in the assay with MALME-3M melanoma, 103%. Further, the growth is 92.7% with MDA-MB-231 breast; 100% with RXF 393 renal; 101% in the assay with SF-268 CNS; 101% with SF-295 CNS; 96% with SF-539 CNS; 101% with UACC-257 melanoma. Also, the results for the growth in the assay on M14 melanoma and with HCT-15 colon were 109% and 103%, respectively.
With `COc1ccc(/C=C/C(=O)c2c(C)nc3ccccc3c2/C=C/c2ccccc2)cc1O`, the growth was 50.6% in the assay with NCI-H23 lung; 42.3% with NCI-H322M lung; 88.6% with HOP-62 NSCLC; 22.8% with NCI-H460 lung; 65.6% with HOP-92 NSCLC; 14.9% in the assay with NCI-H522 lung. Moreover, the growth is 39.5% with A549/ATCC NSCLC; 99.4% with 786-0 renal; 109% in the assay on COLO 205 colon; 45.7% in the assay with DU-145 prostate; 20.9% in the assay on K-562 leukemia; 86.3% with MALME-3M melanoma. Further, the growth in the assay with MDA-MB-231 breast is 52.7%; in the assay on RXF 393 renal it was 64.1%; in the assay on SF-268 CNS, 57.7%; with SF-295 CNS, 90.8%; in the assay with SF-539 CNS it was 81.7%; in the assay on UACC-257 melanoma it was 68.7%. Besides, the results for the growth in the assay with M14 melanoma and in the assay with HCT-15 colon were 15.9% and 39.1%, respectively.
Consider `CC1=C(CC(=O)c2cccc([N+](=O)[O-])c2)C(=O)c2ccccc2C1=O`, for which the growth with NCI-H23 lung is -24.9% (active); in the assay with NCI-H322M lung, 68.7%; in the assay with HOP-62 NSCLC it was -67.2% (active); in the assay on NCI-H460 lung, -20.9% (active); in the assay with HOP-92 NSCLC it was -22.3% (active); in the assay on NCI-H522 lung, -47.2% (active). In addition, the growth in the assay with A549/ATCC NSCLC was -15.3% (active); in the assay with 786-0 renal, -53.2% (active); with COLO 205 colon, 108%; in the assay with DU-145 prostate, -57% (active); in the assay on K-562 leukemia it was -4.57% (active); in the assay on MALME-3M melanoma it was -87.5% (active). In addition, the growth is -17.7% (active) in the assay on MDA-MB-231 breast; -26% (active) in the assay with RXF 393 renal; -33.4% (active) with SF-268 CNS; -58.2% (active) in the assay with SF-295 CNS; -22.1% (active) with SF-539 CNS; -13.7% (active) in the assay with UACC-257 melanoma. The growth in the assay on M14 melanoma is -41.9% (active); with HCT-15 colon, 19.5%.
Take `CC1(C)CC2(C)OC2C2(C1)N=NC(=Nc1ccccc1)O2` (stereo not given): the growth is 88.9% with NCI-H23 lung; 103% with NCI-H322M lung; 60.9% in the assay with HOP-62 NSCLC; 79.5% in the assay with NCI-H460 lung; 87.6% with HOP-92 NSCLC; 15.1% in the assay on NCI-H522 lung. Besides, the growth was 54.1% in the assay on A549/ATCC NSCLC; 36.3% in the assay on 786-0 renal; 73% in the assay on COLO 205 colon; 67.2% in the assay with DU-145 prostate; 19.5% in the assay with K-562 leukemia; 57.1% in the assay on MALME-3M melanoma. The growth in the assay with MDA-MB-231 breast is 91.8%; with RXF 393 renal, -1.33% (active); in the assay on SF-268 CNS, 83.3%; with SF-295 CNS, 65.6%; with SF-539 CNS, 83.7%; in the assay on UACC-257 melanoma, 64.2%. Moreover, the growth is 65.4% in the assay with M14 melanoma and 9.91% (active) in the assay on HCT-15 colon.
With `NC1(N2SC(S)=C3CCCC=C32)CCCCC1`, the growth in the assay on NCI-H23 lung was 105%; in the assay with NCI-H322M lung, 99.8%; in the assay on HOP-62 NSCLC it was 101%; in the assay on NCI-H460 lung, 107%; in the assay on HOP-92 NSCLC it was 96.6%; in the assay with NCI-H522 lung, 81.9%. Besides, the growth with A549/ATCC NSCLC is 100%; in the assay with 786-0 renal, 106%; in the assay on COLO 205 colon, 107%; in the assay on DU-145 prostate, 98.3%; in the assay with K-562 leukemia it was 84.9%; in the assay on MALME-3M melanoma it was 102%. Besides, the growth in the assay on MDA-MB-231 breast is 107%; in the assay on RXF 393 renal, 129%; with SF-268 CNS, 96.3%; in the assay with SF-295 CNS, 115%; with SF-539 CNS, 104%; in the assay with UACC-257 melanoma, 99.8%. For the same molecule, the growth is 101% with M14 melanoma and 108% with HCT-15 colon.
Turning to `CCN(CC)CCCNc1ccnc2cc3ccccc3cc12`, the growth with NCI-H23 lung is 83.3%; with NCI-H322M lung it was 76%; with HOP-62 NSCLC it was -9.44% (active); in the assay with NCI-H460 lung, 45.5%; in the assay on HOP-92 NSCLC, 55.6%; in the assay on NCI-H522 lung it was 51.8%. Further, the growth in the assay on A549/ATCC NSCLC was 46.6%; with 786-0 renal, 66.8%; in the assay on COLO 205 colon, 74.8%; in the assay with DU-145 prostate, 73.8%; with K-562 leukemia, 66.3%; in the assay with MALME-3M melanoma, 40.6%. The growth with MDA-MB-231 breast is 56.4%; in the assay with RXF 393 renal, 35.7%; in the assay on SF-268 CNS it was 60.2%; with SF-295 CNS it was -34% (active); with SF-539 CNS, 30.8%; in the assay on UACC-257 melanoma, 75.5%. In addition, the growth with M14 melanoma is 81.9%; in the assay on HCT-15 colon it was 43.2%.
Regarding `COc1ccc(Cn2cc(Cn3cc(C=C4C(=O)NC(=O)NC4=O)c4ccccc43)nn2)cc1`, the growth is 62.7% in the assay with NCI-H23 lung; 90.1% with NCI-H322M lung; 92.4% with HOP-62 NSCLC; 48% with NCI-H460 lung; 84.5% in the assay on HOP-92 NSCLC; 89.9% in the assay with NCI-H522 lung. Moreover, the growth in the assay on A549/ATCC NSCLC is 112%; with 786-0 renal, 96.7%; with COLO 205 colon it was 108%; in the assay with DU-145 prostate it was 92.1%; with K-562 leukemia, 50.4%; in the assay with MALME-3M melanoma it was 85.5%. Moreover, the growth was -96.3% (active) in the assay with MDA-MB-231 breast; 77.9% in the assay on RXF 393 renal; 83.3% in the assay with SF-268 CNS; 77.1% with SF-295 CNS; 88.3% in the assay on SF-539 CNS; 96.4% with UACC-257 melanoma. For the same molecule, the growth in the assay with M14 melanoma is 82.4%; in the assay on HCT-15 colon, 85.9%.
On to `Cc1ccc(NC2=CC(=O)C(=O)c3ccccc32)c(C)c1`, for which the growth with NCI-H23 lung is -25.5% (active); in the assay with NCI-H322M lung, 57.7%; in the assay on HOP-62 NSCLC, 27.3%; with NCI-H460 lung, -56.7% (active); in the assay with HOP-92 NSCLC, 123%; with NCI-H522 lung, 47.6%. Besides, the growth is 5.75% (active) in the assay on A549/ATCC NSCLC; 99.4% in the assay on 786-0 renal; 85% with COLO 205 colon; -60.8% (active) in the assay on DU-145 prostate; 61.3% in the assay with K-562 leukemia; 62.5% with MALME-3M melanoma. In addition, the growth is 49.5% in the assay with MDA-MB-231 breast; 85.5% with RXF 393 renal; 63.2% in the assay on SF-268 CNS; 34.6% in the assay with SF-295 CNS; 48.8% in the assay with SF-539 CNS; 23.1% with UACC-257 melanoma. In addition, the results for the growth in the assay with M14 melanoma and with HCT-15 colon were -15.5% (active) and 13.3%, respectively.
